# Screens from PubChem.
# 12-LOX inh: Primary qHTS assay for inhibitors of human arachidonate 12S-lipoxygenase (ALOX12): Round 2 | Polyunsaturated fatty acid lipoxygenase ALOX12 (Homo sapiens), P18054 | purified 12hLO, xylenol orange hydroperoxide absorbance | Potency, µM (series often up to 108 µM), for inactives: at the top dose activity change, negative = inhibition, most hits filed as inhibitors | 1.1% of 580,000 active; further: on the % scale 0 is the no-effect control and ±100 the full control effect
# Target sequence (P18054 whole entry, looked up): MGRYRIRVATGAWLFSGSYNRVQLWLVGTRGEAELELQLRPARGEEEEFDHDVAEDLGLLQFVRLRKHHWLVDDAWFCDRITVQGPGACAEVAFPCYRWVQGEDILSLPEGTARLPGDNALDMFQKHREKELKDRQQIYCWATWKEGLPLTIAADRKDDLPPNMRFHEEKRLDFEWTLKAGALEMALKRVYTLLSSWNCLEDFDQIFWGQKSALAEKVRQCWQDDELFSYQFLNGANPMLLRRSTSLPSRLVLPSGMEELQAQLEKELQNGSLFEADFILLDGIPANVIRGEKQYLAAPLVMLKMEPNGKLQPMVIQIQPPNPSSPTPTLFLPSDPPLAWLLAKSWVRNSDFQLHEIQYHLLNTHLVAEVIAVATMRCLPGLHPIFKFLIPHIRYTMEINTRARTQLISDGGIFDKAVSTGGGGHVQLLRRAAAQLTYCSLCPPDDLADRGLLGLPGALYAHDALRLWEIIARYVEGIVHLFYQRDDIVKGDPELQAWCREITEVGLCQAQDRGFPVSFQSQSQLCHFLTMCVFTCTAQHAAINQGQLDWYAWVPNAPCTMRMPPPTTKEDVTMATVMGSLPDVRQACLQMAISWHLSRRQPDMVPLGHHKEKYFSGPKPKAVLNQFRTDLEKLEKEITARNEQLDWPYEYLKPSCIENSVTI
#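 Purified human 12hLO (150 nM final) in 25 mM Hepes, 0.01% Triton X-100, pH 7.0 was preincubated 15 min at room temperature with compound. Then 40 uM arachidonic acid was added, 30 min. Hydroperoxide was read by Fe-XO absorbance ratio 573/405 nm.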
# ATXN viability: Viability Counterscreen for Primary qHTS for Inhibitors of ATXN expression; S2 cells (HEK-293 line with an ATXN2-luciferase reporter) viability, CellTiter-Fluor protease fluorescence, 24 h; Potency, µM (doses to about 56.7 µM), hits mostly cytotoxic; 0.49% of 400,000 active; AID 651635, 2014; further: nearly all actives have a fitted effect of over 40% in size
# TGFb SMAD3 inh: qHTS for Inhibitors of TGF-b | HepG2 CAGA-GFP TGF-b/SMAD3 reporter, GFP fluorescence, 18 h; TGF-beta stimulated, 500 pg/mL final | Potency, µM (titrated, usually from 46.1 µM), inactives show at the top dose activity, negative = inhibition, usual class: inhibitors | 1.2% of 410,000 active | AID 588855, 2011; further: on the % scale 0 is the no-effect control and ±100 the full control effect; nearly all actives have a fitted effect of over 65% in size
#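 Cell-based qHTS in HEPG2 carrying a CAGA-GFP Smad reporter; compounds added before 500 pg/mL final TGF-beta, 18 h incubation at 37 degrees C, GFP fluorescence quantified per cell by imaging cytometry.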
# ATXN2 expr inh: Primary qHTS for Inhibitors of ATXN expression. HEK-293 ATXN2-luciferase reporter, luminescence, 24 h. Potency, µM (series often up to 57 µM), without a hit: at the top dose activity change, negative = inhibition, most hits filed as inhibitors. 0.72% of 360,000 active. AID 1745845, 2022; further: on the % scale 0 is the no-effect control and ±100 the full control effect; nearly all actives have a fitted effect of over 55% in size
#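 ATXN2-luciferase reporter cells (luciferase flanked by upstream and downstream ATXN2 gene portions) were treated 24 h at 37 °C with compounds at up to 57 uM. SteadyGlo luminescence gave expression; GF-AFC fluorescence gave viability.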
# HepG2 viability: qHTS for Inhibitors of TGF-b: Cytotox Counterscreen; HepG2 CAGA-GFP viability, ATP luminescence, 18 h; Potency, µM (series often up to 46.1 µM), for the others: top-dose activity change, negative = cytotoxicity, hits mostly cytotoxic; 0.76% of 410,000 active
#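 CellTiter-Glo luminescence gave cytotoxicity after 18 hours at 37 degrees C. The cells were HepG2 CAGA-GFP in 1% FBS DMEM, stimulated with 500 pg/mL TGF-beta after compound addition. %Activity was normalised to no-cell wells (complete cell-killing) and DMSO (no toxicity), and curves were fitted and classified.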
# Numbers without * were called inactive; i = inactive; ? = inconclusive; . = no result shown; [ ] = dose if it differs, or a comment. Only some compounds are listed: those with a hit (about 2.7% of all), similar ones and a draw of the others. The call rests on the fitted dose curve; in most records, active means well fitted curve in the direction sought with a large enough effect; inconclusive means small, poorly fitted or top-dose-only effect, or another doubt; inactive means no such curve, though single readings can be large; an effect the other way counts as inactive or inconclusive. Potency means the concentration at half of the fitted maximal effect.
SMILES,12-LOX inh,ATXN viability,TGFb SMAD3 inh,ATXN2 expr inh,HepG2 viability
CCN(CC)c1ccc(/C=C/c2cccc[n+]2C)c(OC)c1,?,8.9µM*,26%,3.2µM*,-16%
CC(C)c1nc(N2CCN(C(=O)c3ccco3)CC2)c(C#N)c2c1COC(C)(C)C2,-13%,i,4%,-19%,-1%
CC(C)[C@@H]1Cc2[nH][nH]c(=O)c2[C@H](CCc2ccccc2)O1,-20%,?,.,-7%,.
NCC(c1ccc(Cl)cc1Cl)c1c[nH]c2ccccc12 (centres undefined),?,i,?,-39%,-152%
Cc1nc2c(C(=O)NC(C)c3ccccc3)cnn2c(C)c1Cc1ccccc1 (centres undefined),?,.,-10%,.,13µM*
CC(C)Oc1ccc(Br)cc1/C=N\NC(N)=S,40µM*,i,?,-23%,-18%
O=C(/C=C/c1ccc2c(c1)OCCCO2)OCc1ccccn1,-27%,.,.,.,.
CN(C)S(=O)(=O)N(C)CC1COc2ccccc2O1 (centres undefined),4%,.,.,.,.
CCCc1cc(-c2n[nH]c(=S)n2-c2cccc(C)c2)cs1,45µM*,i,10%,7%,0%
CC(C)C[C@H]1CN([C@@H](Cc2ccccc2)CN2CCC[C@H]2CN2C(=O)C(=O)NC[C@@H]2Cc2ccccc2)C(=O)C(=O)N1CCc1ccccc1,0%,i,.,8%,.
CNC(=O)c1cc(Oc2ccc(NC(=O)Nc3cc(C(C)(C)C)nn3-c3ccc4ncccc4c3)c(F)c2)ccn1,-6%[57.4 µM],.,.,1.4µM*,.
O=C(Nc1ccc(OC(F)(F)F)cc1)c1cc(-c2ccc[nH]2)n[nH]1,16µM*,.,.,.,.
CC1=NN(c2nc3ccccc3[nH]2)C(=O)C1Cc1ccccc1 (centres undefined),.,?,?,10µM*,15%
COc1ccc(CCNC(=O)CCNC(=O)c2ccc(Br)cc2)cc1OC,-6%,i,7%,16%,5%
c1ccc(-c2sc3ccccc3c2-c2ccc(OCCN3CCCCC3)cc2)cc1,-3%,i,2%,-8%,-19%
COc1ccc(S(=O)(=O)/N=C2/C=CC(=O)C(C)=C2C)cc1,.,i,-3%,5%,3%
COc1ccc(S(=O)(=O)NCCc2csc(-c3ccc(F)cc3)n2)cc1,-29%,?,?,?,-15%
Oc1cc(O)cc(C=Cc2ccc(O)c(O)c2)c1,3.1µM*,.,.,37%,.
CC(C)N(C(=O)CC(C#N)(CC(=O)N(C(C)C)C(C)C)c1nc2ccccc2s1)C(C)C,-3%,.,.,.,.
CCOc1cc(CNCCCN2CCOCC2)cc(Br)c1OCC(=O)Nc1cccc(C(F)(F)F)c1,?,.,?,22µM*,18µM*
Cc1ccc(C(=O)CN2C(=O)c3ccccc3S2(=O)=O)cc1,0%,i,2%,1µM*,-22%
CC(=O)Nc1nc2ccc(CC(=O)N3CCN(c4ccccc4F)CC3)cc2s1,21%,.,.,.,.
Cc1ccc(-c2nc(C(=O)NCc3ccc(Cl)cc3)c3n2CCCCC3)cc1,?,?,?,?,-8%
Cc1ccc(-c2noc(COc3ccc4c(C)cc(=O)oc4c3)n2)cc1,5%,.,.,.,.
Cc1ccc(N(C)C(=O)c2cc(-c3ccco3)nc3ccccc23)cc1,35µM*,.,.,.,.
SMILES,12-LOX inh,ATXN viability,TGFb SMAD3 inh,ATXN2 expr inh,HepG2 viability
COc1ccc2c(/C=C/c3cc[n+](C)cc3)c[nH]c2c1,?,?,10%,-30%,-35%
Cc1noc(C)c1-c1nc(NCc2cccs2)c2ccccc2n1,28µM*,.,.,.,.
COc1ccc(C(=O)COC(=O)c2cc(C)nc3ccccc23)cc1,-24%,.,.,.,.
COc1ccc(CN2CC(=O)N3[C@H]4c5ccc(OC)cc5OC[C@@H]4[C@H](c4ccccc4)[C@]3(C)C2=O)cc1,15%,i,-1%,1%,-33%
Cc1ccc(S(=O)(=O)/N=C2/C=C(Sc3ncn[nH]3)C(=O)c3ccccc32)cc1,.,?,1µM*,?,2µM*
COc1ccc(C(NC(=O)c2cccnc2)c2cc(Cl)c3cccnc3c2O)cc1OC (centres undefined),-16%,i,?,16µM*,-102%
NC(=O)C(c1ccccc1)(c1ccccc1)c1ccccc1,-8%,.,.,.,.
COc1cc(OC)c2ccc(=O)oc2c1C(CCN1CCOCC1)c1ccc2c(c1)OCO2 (centres undefined),?,8.9µM*,-20%,-8%,-27%
COCCNC(=O)C(=O)N1CCN(c2nc(CC(C)C)c3c(c2C#N)CCCC3)CC1,-6%,.,.,.,.
